According to ChEMBL document CHEMBL3988442, “University of Dundee, Small-Polar-MMV Screening Library” (2021):
The whole screen tested about 48,000 compounds, of which about 13,000 (27%) showed an effect of 50% or more. The list shows a part of the results.

System: Wolbachia pipientis
Assay: Anti-Wolbachia Cell-Based Screen
Type: functional
Parameters: scale not given: in the data most compounds retested in dose-response had high values
Conditions: 5 µM

| SMILES | Percent Effect [%] |
| --- | --- |
| CCOC(C)c1noc(CN2CCN(Cc3cccnc3)CC2)n1 (stereo not drawn) | -3.385 |
| CN(C)c1ncc(-c2cccc(C(N)=O)c2)c(C2CNCCO2)n1.Cl (stereo not drawn) | 103.6 |
| CN(C)C[C@H]1OC[C@@H]2CN(C(=O)NCc3cccnc3)CC[C@@H]21.O=C(O)C(F)(F)F.O=C(O)C(F)(F)F | -2.462 |
| CN(C)C(=O)CN1CCC2(CC1)CC(=O)c1c(ccc3ccccc13)O2 | 104.8 |
| c1cnn(CC2CCCN2Cc2nc(-c3ccoc3)no2)c1 (stereo not drawn) | -2.106 |
| Cc1cncc(C(=O)N2Cc3ccccc3C3(CCN(C)CC3)C2)c1 | -5.03 |
| O=C(c1ccnnc1)N1CC[C@H]2[C@H]1CCN2S(=O)(=O)C1CC1 | -8.086 |
| Cc1csc2c(C3CCCN(C(=O)CCn4cncn4)C3)nc(C)n12 (stereo not drawn) | 98.48 |
| Cc1ccc(CN2CCOC3(COCCN(C(C)C)C3)C2)s1.O=C(O)C(F)(F)F.O=C(O)C(F)(F)F (stereo not drawn) | -2.418 |
| Cc1cc(CN(CCCO)c2ccccc2)on1 | -3.081 |
| N#Cc1cnc(NCc2cccc(C(=O)N3CCCC3)c2)c(Cl)c1 | -5.94 |
| CN(C)c1cnn(CC(=O)N2CCN(c3ccccc3)CC2)c(=O)c1 | 3.087 |
| Cn1ncc2c(N3CCN(CCO)CC3)nc(C3CCCC3)nc21 | 1.132 |
| CCN1CCN(C(=O)Cn2nc(C(F)(F)F)c(Br)c2C2CC2)CC1 | 81.51 |
| Cn1ccc(C(=O)N2CCC(c3cc(CCO)n(C)n3)C2)n1 (stereo not drawn) | 79.61 |
| O=C(c1cccc(CNCC2CNc3ccnn3C2)c1)N1CCCC1 (stereo not drawn) | 2.865 |
| Cc1ccc(CN2CC[C@H]3[C@H](CO[C@H]3CN(C)C)C2)o1.O=C(O)C(F)(F)F.O=C(O)C(F)(F)F | -5.785 |
| CN(C)C(=O)Cn1ccc2cc(NC(=O)N3CCSCC3)ccc21 | -2.006 |
| CC(C(=O)NCc1ccc(N2CCCC2)nc1)n1cncn1 (stereo not drawn) | 95.49 |
| CC(C)c1cc(NCc2csc(C(C)C)n2)nc(N)n1 | -18.23 |
| CCC(C)N(Cc1ccncc1)Cc1ccc(-n2cccn2)cc1 (stereo not drawn) | -9.551 |
| CN1CCN(C(=O)CCc2cccnc2)c2ccc(F)cc21 | -6.701 |
| CC(C(=O)NCc1ccc(N2CCCCCC2)nc1)n1cncn1 (stereo not drawn) | 118.8 |
| CNC(=O)[C@@H](c1ccccc1)N1CCC[C@H]1C(=O)NC1CCCCC1.Cl | 13.78 |
| Cn1cc(C[C@H]2[C@H](N3CCOCC3)CCN2c2ncc(F)cn2)cn1.O=C(O)C(F)(F)F | -13.6 |
| CC(C)NC1CCc2c(ccc(=O)n2CCN2CCOCC2)C1.O=C(O)C(F)(F)F.O=C(O)C(F)(F)F (stereo not drawn) | 1.575 |
| Cc1ncsc1C(=O)NCCn1nc2ccccn2c1=O | -10.37 |

| SMILES | Percent Effect [%] |
| --- | --- |
| O=C(NC1COC2(CCN(CC3CCC3)CC2)C1)c1ccccn1.O=C(O)C(F)(F)F (stereo not drawn) | 9.161 |
| COc1ccccc1CNC(=O)N1CCCC(CO)C1 (stereo not drawn) | 3.322 |
| OCCCNc1cccc(COC2CCCCC2)c1 | 117.5 |
| CN1CCN(Cc2ccccc2Oc2nccc3occc23)CC1 | 2.64 |
| COc1cccc2c1OCC(CNc1cc(N)nc(SC)n1)C2 (stereo not drawn) | 103.8 |
| Cc1nccn1CCCC(=O)N1CCC2(CCC(=O)N(C(C)C)C2)CC1 | 98.73 |
| Cc1nn(CC(=O)N2CCCCC2Cn2cccn2)c(C)c1Cl (stereo not drawn) | -2.313 |
| NC(=O)COc1cccc(C(=O)N2CCCC(n3ccnc3)C2)c1 (stereo not drawn) | 2.122 |
| CCOC(=O)[C@]12CCCN(Cc3cccs3)C[C@H]1CN(C(C)=O)C2.O=C(O)C(F)(F)F | 93.24 |
| O=C(c1ccc(-n2cccn2)nc1)N1CCCC(c2cnccn2)C1 (stereo not drawn) | 143.5 |
| CC(C)COc1cncc(NC(CO)c2ccco2)n1 (stereo not drawn) | -5.064 |
| CN1CCN(CC2CC2)C(=O)C12CCN(C(=O)c1ccnnc1)CC2.O=C(O)C(F)(F)F | -9.864 |
| Cc1cccc(C2CCCN(C(=O)CN3CCC(C(N)=O)CC3)C2)c1 (stereo not drawn) | -7.369 |
| CNS(=O)(=O)c1cccc(C(C)NCc2ccc(C)o2)c1 (stereo not drawn) | -6.612 |
| COc1cc(S(=O)(=O)Nc2cn[nH]c2)ccc1Br | 20.8 |
| CN(Cc1noc(-c2ccccc2)n1)C(=O)CSc1nnc(N)s1 | 121.6 |
| O=C(NCCc1nncn1C1CC1)C1SCCc2ccccc21 (stereo not drawn) | -2.915 |
| Cn1cc(C(O)CNC(=O)Nc2cc(F)ccc2-n2cccn2)cn1 (stereo not drawn) | -4.933 |
| Cc1ccc(S(=O)(=O)N2CC[C@@H]3C[C@H](NC(=O)c4n[nH]cc4Cl)[C@@H]32)cc1 | 97.43 |
| O=C(NCc1ccc2nonc2c1)C1CCN(C(=O)C2CCC2)CC1 | 6.946 |
| NCCN1CCC(c2nnc(Cn3ccnc3)n2C2CC2)CC1 | 3.949 |
| O=C(NCCc1ccccc1)C1CCN(C(=O)Cn2cncn2)C1 (stereo not drawn) | 175.5 |
| Cn1ccc(C2CCCCN2C(=O)c2cccc(Cn3cccn3)c2)n1 (stereo not drawn) | -10.23 |
| CN(C)C(=O)N1C[C@@H]2CC[C@H](C1)N(Cc1ccc3nsnc3c1)C2 | -1.823 |
| O=C(CCc1ccncc1)Nc1ccc(OCC2CC2)cc1 | 33.82 |
| CN1CCC(NN2CCN(C)CC2)CC1 | 4.594 |
